Screening data (PubChem)
PAFAH1B2 inh = inhibitors of human PAFAH1B2; P68402; recombinant PAFAH1B2, FP-rhodamine activity probe, fluorescence polarization; inhibition, % at 3.39 µM; hit rate 1.2% among 340,000;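 active = inhibition above the mean of all tested compounds plus 3 SD, cut at about 24% in these data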;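 note: 0% = enzyme with DMSO and 100% = wells lacking PAFAH1B2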
Target sequence (P68402 whole entry, looked up): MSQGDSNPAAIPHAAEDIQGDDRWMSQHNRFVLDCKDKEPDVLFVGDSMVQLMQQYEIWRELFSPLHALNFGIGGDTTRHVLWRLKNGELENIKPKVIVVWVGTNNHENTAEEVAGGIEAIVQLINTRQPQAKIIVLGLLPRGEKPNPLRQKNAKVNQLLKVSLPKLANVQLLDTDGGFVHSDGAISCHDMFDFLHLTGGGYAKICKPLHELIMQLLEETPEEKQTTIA
Pemphigus Ab inh = blocks pemphigus antibody binding to human desmoglein-3 | DSG3-coupled beads, scFv-anti-DSG3-GFP binding, flow cytometry; hits give low values | P32926 | binding (percent of control), % at 10 µM | hit rate 0.48% among 310,000;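 active = binding more than 3 SD below its plate's average and above zero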;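 note: hits lower antibody fragment binding to DSG3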
PfM18AAP inh = blocks P. falciparum M18 aspartyl aminopeptidase | hit rate 1.2% among 290,000 | inhibition, % at 7.35 µM | recombinant PfM18AAP, H-Glu-NHMec fluorogenic cleavage;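 active = inhibition above the campaign mean inhibition over all tested compounds plus 3 SD, cut at about 28% in these data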;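 note: 0% = plate median of test compound wells and 100% = 2 mM ZnCl2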
PAFAH1B3 FP inh = inhibitors of human PAFAH1B3; Q15102; recombinant PAFAH1B3, FP-rhodamine probe, fluorescence polarization; inhibition, % at 3.39 µM; hit rate 0.28% among 340,000; AID 492972;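 active = inhibition above the screen-wide average of all tested compounds plus 3 SD, cut at about 25% in these data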;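 note: 0% = enzyme with DMSO only and 100% = wells lacking PAFAH1B3 protein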
Target sequence (Q15102 whole entry, looked up): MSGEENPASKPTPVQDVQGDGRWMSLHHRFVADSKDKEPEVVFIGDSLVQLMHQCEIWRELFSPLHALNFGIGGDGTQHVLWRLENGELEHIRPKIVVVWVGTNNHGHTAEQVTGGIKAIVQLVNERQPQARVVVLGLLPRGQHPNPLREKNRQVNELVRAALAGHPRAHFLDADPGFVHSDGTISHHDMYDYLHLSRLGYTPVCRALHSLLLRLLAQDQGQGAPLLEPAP
pPAFAH FP inh = inhibitors of human plasma PAF acetylhydrolase (pPAFAH); hit rate 1.5% among 330,000; Q13093; AID 463082; recombinant pPAFAH, FP-rhodamine probe fluorescence polarization; inhibition, % at 3.39 µM;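 active = inhibition above the mean inhibition across the screen plus 3 SD, cut at about 25% in these data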;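 note: inhibitors block binding of the rhodamine activity-based probe so polarization drops; 0% = enzyme with DMSO and 100% = wells lacking pPAFAH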
PAFAH2 FP inh = PAFAH2 (human) inhibition; recombinant PAFAH2, FP-rhodamine activity probe, fluorescence polarization; inhibition, % at 3.39 µM; AID 492956; Q99487; hit rate 0.99% among 340,000;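 active = inhibition above the mean over all tested compounds plus 3 SD, cut at about 30% in these data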;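 note: inhibitors block probe labeling of enzyme so polarization drops; 0% = enzyme with DMSO and 100% = wells lacking PAFAH2 protein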
* hit, by the source's call; . = not tested or not shown. In the library only some 3.8% were active in any assay of this set; here they are far more common.

SMILES	PAFAH1B2 inh	Pemphigus Ab inh	PfM18AAP inh	PAFAH1B3 FP inh	pPAFAH FP inh	PAFAH2 FP inh
NC(=O)c1ccc(NC(=O)COC(=O)CCC2CCCC2)cc1	.	105	.	.	.	.
O=C(NC1CCCCCC1)C1CCCN(c2ncccn2)C1 (centres undefined)	0	.	-5	4	2	6
Cc1ccccc1NC(=O)Nc1nc2ccc(S(C)(=O)=O)cc2s1	-4	74*	-4	-5	5	-13
CCCCN(C(=O)c1c(CC)noc1C)c1c(N)n(CCCC)c(=O)[nH]c1=O	6	97	.	3	5	0
Cc1ccc(OCC(=O)NCC2CCCO2)c(C)c1 (centres undefined)	3	117	-12	-3	2	-6
Cn1cccc1CC(=O)NNC(=O)Nc1ccccc1F	2	100	.	11	4	9
CCc1ccc(C(=O)C(C)OC(=O)c2cccc(S(=O)(=O)N3CCOCC3)c2)cc1 (centres undefined)	3	94	.	4	-4	6
Cc1nc2c(=O)[nH]c(=S)[nH]c2[nH]c1=O	7	95	.	27*	.	45*
CC(=O)N1CCN(c2ccc(NC(=O)C(c3ccccc3)c3ccccc3)cc2)CC1	4	38*	5	-1	7	-2
Cn1c(=O)c2c(nc(N3CCOCC3)n2CC(=O)C23CC4CC(CC(C4)C2)C3)n(C)c1=O	27*	.	-3	11	3	-5
O=C(NC1CCCCC1)Oc1cc2oc(=O)sc2cc1Br	0	.	31*	10	4	-1
Cc1ccc(C(=O)Nc2cccnc2N2CCN(C)CC2)cc1	-1	116	6	5	3	1
Cn1cnc2cc(NCc3ccc(Cl)cc3)ccc21	43*	98	6	3	1	0
O=C(/C=C/c1ccoc1)c1ccccc1O	1	108	6	-1	0	1
Cc1noc(NS(=O)(=O)c2ccc(NC(=O)Nc3ccc(Cl)c(Cl)c3)cc2)c1C	14	98	6	18	25*	-19
COC(=O)CCCC1=CC2=CC(=O)C(C)(OC(=O)c3cnc4ccccc4n3)C(=O)C2=CO1 (centres undefined)	.	.	.	.	32*	.
Cc1c(-c2ccc(OCCN3CCOCC3)cc2)c(=O)oc2ccc3ccccc3c12	.	110	.	.	.	.
N#CC1=C(N)Oc2ccc3ccc(O)cc3c2C1c1ccsc1 (centres undefined)	93*	95	-3	114*	.	98*
COc1cc(/C=C2/C(=N)N3N=C(CC(=O)N4CCOCC4)SC3=NC2=O)ccc1OC(C)c1ccccc1 (centres undefined)	28*	100	-10	-5	9	0
CN(CC(=O)Nc1ccc(Cl)c(C(F)(F)F)c1)C(=O)CCNC(=O)c1ccco1	10	101	.	5	9	4
O=C(OCC(=O)c1c[nH]c2ccccc12)c1ccc(F)c(S(=O)(=O)N2CCOCC2)c1	.	105	.	.	.	.
CC(=O)/C=C(\C)Nc1ccccc1O	0	108	29*	1	8	2
COc1cccc(NC(=O)CSc2nnc3ccc(-c4ccccn4)nn23)c1	6	98	.	11	.	-1
O=C(Nc1ccc(Br)cc1)c1cccc(S(=O)(=O)Nc2cnc3ccccc3c2)c1	-5	99	-6	-1	27*	3
CC(NC(=O)C12CC3CC(C)(CC(C)(C3)C1)C2)c1ccncc1 (centres undefined)	25*	118	0	9	7	11
SMILES	PAFAH1B2 inh	Pemphigus Ab inh	PfM18AAP inh	PAFAH1B3 FP inh	pPAFAH FP inh	PAFAH2 FP inh
COc1ccc(/C=N/NC(=O)c2ccn[nH]2)cc1Cn1nc(C)c([N+](=O)[O-])c1C	.	104	6	.	0	.
Cc1ccc(NS(=O)(=O)c2ccc3c(c2)N(C)CCO3)cc1	11	95	-2	-1	28*	4
C[C@H](NC(=O)C1CCN(S(=O)(=O)c2ccccc2)CC1)C(=O)NC1CC1	.	104	.	.	.	.
Cc1sc(/N=C/c2c(O)ccc3ccccc23)c(C#N)c1C	.	.	10	.	0	.
Cc1nnc(N/N=C/c2ccc(-c3ccccc3F)o2)n1N	5	88	52*	4	4	-1
O=C(CN1C(=O)NC(c2ccccc2)(c2ccccc2)C1=O)Nc1ccc2[nH]c(=O)[nH]c2c1	-1	98	6	0	25*	-5
CC(C)(COC(=O)c1ccccc1)N1CC2CCC(C1)O2	9	92	.	4	.	0
Cc1ccc(C)c(SCC(=O)OCC(=O)NCc2ccccc2)c1	-4	94	0	2	25*	3
COC(=O)c1ccc(CNC(=O)COC(=O)CCC2CCCC2)cc1	1	102	3	-5	25*	-1
O=C(O)C1C2CCC(C2)C1C(=O)N1CCCC1 (centres undefined)	5	106	-3	14	4	0
COc1ccc(NC(=O)CSc2ccc3c4c(cccc24)C(=O)c2ccccc2-3)cc1	2	137	0	0	2	3
NC(=O)NC(=O)COC(=O)/C=C/c1cccc(Br)c1	1	95	-3	-2	-2	1
O=C(NCc1cccnc1)c1cc(S(=O)(=O)N2CCCC2)c(Cl)cc1Cl	6	.	4	11	.	9
COc1ccc(C2(C)NC(=O)N(CC(=O)Nc3ccc4[nH]c(=O)[nH]c4c3)C2=O)cc1 (centres undefined)	2	99	.	9	8	3
Nc1nc(SCC(=O)Nc2ncc(C(F)(F)F)cc2Cl)n[nH]1	-2	93	28*	2	1	-5
Oc1ccccc1C(=S)N1CCN(C(=S)c2ccccc2O)CC1	4	99	29*	5	-4	0
O=C(CC(c1ccccc1)C1CCCCC1=O)c1ccccc1 (centres undefined)	6	97	.	3	.	8
C=CC(=O)Nc1cccc(CN2C(=O)N(c3cc(OC)cc(OC)c3)Cc3cnc(NCCCCN(CC)CC)nc32)c1	-1	114	.	9	.	4
O=C(Cc1ccccc1)Nc1ccc2c(c1)CCC2	0	104	4	18	3	3
O=C(O)c1[nH]c2ccccc2c1C(c1cc(Cl)cc([N+](=O)[O-])c1O)c1c(C(=O)O)[nH]c2ccccc12	62*	108	-6	8	13	12
O=C(Nc1cccc(NC(=O)c2ccc([N+](=O)[O-])o2)c1)c1ccco1	2	53*	-3	15	0	2
C=CCN(CC=C)C(=O)CN1C(=O)NC(c2ccccc2)(c2ccccc2)C1=O	-4	110	0	7	4	-16
NNC(=O)c1oc2nc(-c3cccs3)cc(-c3ccco3)c2c1N	11	94	-8	6	32*	15
COC(=O)c1sc2nc3c(cc2c1N)C(=O)CC(C)(C)C3	7	83*	-33	4	4	1
